A number with no mark means an inactive call. No rule for the calls is given here.
Test system: Rolipram
Experiment: off-target receptor, channel and CYP panel, profiling panel, selectivity assay for S1P3 agonist project, biochemical, Ricerca HitProfilingScreen, CYP450 (AID 540351)
Settings: Ricerca receptor/enzyme binding panel plus CYP450, at 30 µM, active compounds read high

Question: Which inhibition does the source give for `O=C(c1cc(C2CC2)on1)N(C1CCCCC1)C1CCCCC1` here?
Answer: Its inhibition is 18%.

— PubChem BioAssay AID540351 (The Scripps Research Institute Molecular Screening Center, 2011)
